PNC assembly inh – blocks assembly of the perinucleolar compartment | PC3M PTB-GFP, PNC prevalence imaging, 16 h; active compounds read low | activity change (PNC), negative = inhibition, % at 10 µM | hit rate 3.1% among 140,000 | AID 2417;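 active means readout at or below -70, meaning at least 70% loss of cells showing the perinucleolar compartment, a nuclear body marking cancer cells; inconclusive means readout between -30 and a set limit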;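 further: plate controls were DMSO wells for no effect and camptothecin positive control wells for full effect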
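Compounds are pinned in duplicate onto adhered PC3M cells stably expressing GFP-tagged PTB and incubated 16 h at 37 C. Cells are then fixed, nuclei stained with Hoechst, and PNC-positive cells counted.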
12-hLO inh – 12-hLO (ALOX12) enzyme inhibition; P18054; purified 12-hLO, xylenol orange hydroperoxide absorbance; Potency, µM (top dose mostly 57.1 µM), without a hit: top-dose activity change, negative = inhibition, hits mostly inhibitors; hit rate 0.12% among 150,000; AID 1452; active means well fitted inhibition curve with a large enough effect; inconclusive means small, poorly fitted or top-dose-only effect; further: potency means the concentration at half of the fitted maximal effect; nearly all actives have a fitted effect of over 55% in size
Target sequence (P18054 whole entry, looked up): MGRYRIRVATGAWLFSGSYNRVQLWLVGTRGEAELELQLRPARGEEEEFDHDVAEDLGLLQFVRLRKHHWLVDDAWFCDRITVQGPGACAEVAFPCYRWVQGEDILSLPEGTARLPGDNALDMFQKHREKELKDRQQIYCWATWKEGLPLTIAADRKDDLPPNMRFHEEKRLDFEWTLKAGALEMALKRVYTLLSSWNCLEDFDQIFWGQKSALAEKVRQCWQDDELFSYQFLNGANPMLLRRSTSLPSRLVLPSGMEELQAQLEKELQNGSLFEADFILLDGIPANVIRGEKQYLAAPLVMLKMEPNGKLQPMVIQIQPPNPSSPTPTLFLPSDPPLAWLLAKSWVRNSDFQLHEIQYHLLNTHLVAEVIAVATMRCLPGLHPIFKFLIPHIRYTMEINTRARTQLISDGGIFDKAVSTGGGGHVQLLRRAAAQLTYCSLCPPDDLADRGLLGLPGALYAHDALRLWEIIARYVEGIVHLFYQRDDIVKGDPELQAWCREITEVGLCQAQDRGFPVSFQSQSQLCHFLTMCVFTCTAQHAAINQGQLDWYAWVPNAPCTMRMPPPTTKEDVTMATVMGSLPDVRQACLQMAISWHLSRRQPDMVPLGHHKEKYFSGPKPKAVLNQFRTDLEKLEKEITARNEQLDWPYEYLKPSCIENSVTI
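Purified human 12hLO (150 nM), preincubated 15 min with compound, then 40 uM arachidonic acid for 30 min, room temperature, Hepes pH 7.0 with 0.01% Triton X-100. Hydroperoxide detected by ferrous iron/xylenol orange; 573/405 nm absorbance ratio gives reaction progress.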
LMNA splice mod – changes lamin A minigene splicing in HeLa cells. HeLa LMNA splicing GFP/RFP minigene ratio, 48 h. Potency, µM (series often up to 46.1 µM), for the others: at the top dose ratio change, negative = inhibition, usual class: inhibitors. hit rate 0.01% among 200,000. AID 1487; active means well fitted inhibition curve with a large enough effect in the signal ratio, with a control signal flat, not every such curve was filed as active; inconclusive means small, poorly fitted or top-dose-only effect, or effect the other way, or a change in a side signal; the % refers to the signal ratio; further: potency means the concentration at half of the fitted maximal effect
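Read-out is the ratio of GFP to DsRed2 object intensity, acquired by 488 nm laser-scanning cytometry on HeLa lamin A-EGFP minigene reporter cells. Compound incubation 48 hrs at 37 °C in Opti-MEM with 2% FBS; DMSO 0.5% final.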
ALDH1A1 inh – blocks purified human ALDH1A1 activity; Purified ALDH1A1, NADH fluorescence, propionaldehyde substrate; Potency, µM (titrated, usually from 75.3 µM), for the others: top-dose activity, negative = inhibition, usual class: inhibitors; hit rate 7.3% among 220,000; AID 1030;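 further: potency means the concentration at half of the fitted maximal effect; plate controls were no enzyme wells and a reference inhibitor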
HPGD inh – blocks human HPGD enzyme activity; hit rate 4.3% among 150,000; P15428; purified HPGD, NADH fluorescence kinetic, PGE2 substrate; Potency, µM, inactives show at the highest dose activity change, negative = inhibition, usual class: inhibitors; AID 894; further: potency means the concentration at half of the fitted maximal effect
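NADH formation kinetics: reaction with 30 uM PGE2 and 1 mM NAD+ (final), 20 nM enzyme, Tris-HCl pH 8 with Tween 20, after 15 min compound preincubation at room temperature. Fluorescence change, last versus first of five reads.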
The depositor's hits bear a star; [ ] = dose if it differs, or a comment. This is a sample that favours compounds with a hit; in the whole collection about 10% have one here. Unless noted, the call rests on the fitted dose curve; in most records, active means well fitted inhibition curve with a large enough effect (not every such curve was filed as active); inconclusive means small, poorly fitted or top-dose-only effect, or another doubt; inactive means no such curve, though single readings can be large or run the other way. Unless noted, on the % scale 0 is the no-effect control and ±100 the full control effect.

Screening CCOc1ccc(-n2c(Cc3cc(=O)[nH]c(=O)[nH]3)nnc2SCC(N)=O)cc1 returned PNC assembly inh -83.5*, 12-hLO inh 8.9%, LMNA splice mod 15.8%, ALDH1A1 inh -1.4% and HPGD inh -6.4%.
For NC(=S)NN=C1C2CC3CC(C2)CC1C3 the results were LMNA splice mod inconclusive and ALDH1A1 inh 25.1µM*.
Screening CC1(C)CC(=O)C=C(NC2CCCCCCC2)C1 returned PNC assembly inh -26.6, 12-hLO inh -0.5%, LMNA splice mod -4.2%, ALDH1A1 inh 1.3% and HPGD inh -11.0%.
For Cc1noc(C)c1COc1ccc(C(=O)NCC2CCCO2)cc1 (configuration not stated) the results were PNC assembly inh 43.3, 12-hLO inh 4.2%, LMNA splice mod -10.0%, ALDH1A1 inh -4.4% and HPGD inh inconclusive.
Screening CCN(CC)C(=O)c1sc2nc(-c3cccs3)cc(-c3cccs3)c2c1N returned ALDH1A1 inh 20µM*.
COc1ccccc1/C=C/C=N/n1c(-c2ccc(Cl)cc2)n[nH]c1=S was read as ALDH1A1 inh 11.2µM*.
`O=C(N/N=C/c1ccc(N2CCOCC2)o1)c1cccc([N+](=O)[O-])c1` gave PNC assembly inh 42.4, 12-hLO inh -0.3%, LMNA splice mod -6.8%, ALDH1A1 inh 17.8µM* and HPGD inh -27.3%.
Screening Cc1ccccc1NC(=S)Nc1ccc2cn[nH]c2c1 returned LMNA splice mod -22.8%[46 µM] and ALDH1A1 inh inconclusive.
Screening CC1CCCN(CCCNC(=O)CCn2nc(-c3ccccc3)ccc2=O)C1 (configuration not stated) returned PNC assembly inh 6.0, 12-hLO inh -3.1%, LMNA splice mod 7.1%, ALDH1A1 inh 22.4µM* and HPGD inh -14.5%.
Cc1ccc(C(CCN(Cc2ccccc2)C(=O)c2ccco2)c2ccco2)cc1 (configuration not stated) was read as PNC assembly inh inconclusive, 12-hLO inh -13.5%, LMNA splice mod inconclusive, ALDH1A1 inh 20µM* and HPGD inh inconclusive.
N#CCCn1c(=O)c(-c2ccc(Cl)cc2)nc2cnc(Oc3cccc(Cl)c3)nc21 was read as 12-hLO inh -4.4%, ALDH1A1 inh inconclusive and HPGD inh -7.2%.
O=C(Cc1cccc2ccccc12)NCCOc1ccccc1F was read as LMNA splice mod -7.2%[46 µM] and ALDH1A1 inh 17.1%.
`Cc1oc2ncn(CC(C)C)c(=O)c2c1C(=O)NCCCN1CCCCC1` gave LMNA splice mod -2.4%[46 µM].
For CC1(C)Cc2c(C#N)c(OCC(=O)c3ccccc3)nc(-c3ccoc3)c2CO1 the results were PNC assembly inh -22.1, 12-hLO inh -6.5%, LMNA splice mod 14.6%, ALDH1A1 inh 0.282µM* and HPGD inh inconclusive.
For Cc1ccc(OCc2ccc(C(=O)N3CCOCC3)cc2)cc1C the results were PNC assembly inh inconclusive, 12-hLO inh -6.0%, LMNA splice mod 3.2%, ALDH1A1 inh 0.3% and HPGD inh 25.1µM*.
Screening Cc1ccc(-n2nc(C(=O)N3CCN(c4ccccc4)CC3)c(=O)n(C)c2=O)cc1 returned LMNA splice mod -0.7%[46 µM].
Screening Cn1c(=O)c2c(ncn2CC(=O)Nc2nnc(Cc3ccccc3)s2)n(C)c1=O returned PNC assembly inh inconclusive, 12-hLO inh -2.3%, LMNA splice mod -4.6%, ALDH1A1 inh -1.8% and HPGD inh -16.3%.
For CCOC(=O)c1cc(-c2ccccc2)nn1-c1ccccn1 the results were PNC assembly inh inconclusive, 12-hLO inh 3.5%, LMNA splice mod -0.6%, ALDH1A1 inh 12.6µM* and HPGD inh -19.8%.
For COc1ccc(CCNC(=O)C(=O)NCC(c2cccs2)S(=O)(=O)c2cccs2)cc1 (configuration not stated) the results were LMNA splice mod -21.1%[46 µM].
For CCOC(=O)C1=C(C)N=C2SC(C)C(=O)N2C1c1ccc(OC(C)=O)c(OC)c1 (configuration not stated) the results were PNC assembly inh -100.0*, 12-hLO inh -5.4%, LMNA splice mod -3.0%, ALDH1A1 inh -2.3% and HPGD inh -2.3%.
Screening Cc1ccc(C(=O)CSc2nnc(COc3cc(C)cc(C)c3)o2)cc1 returned PNC assembly inh -5.7, 12-hLO inh 2.2%, LMNA splice mod -10.5%, ALDH1A1 inh inconclusive and HPGD inh -10.3%.
For CCOc1ccccc1C(=O)N[C@H](C(=O)Nc1cc(S(=O)(=O)N(C)C)ccc1OC)C(C)C the results were LMNA splice mod -15.3%[46 µM] and ALDH1A1 inh 10µM*.
For Nc1[nH]n2c(=O)cc(-c3ccccc3)nc2c1N=Nc1ccc2c(c1)OCO2 the results were ALDH1A1 inh 3.4%.
Screening COc1ccc(CNS(=O)(=O)c2ccc(C(=O)N(C)C)s2)cc1 returned LMNA splice mod -6.4%[46 µM].
O=C(Nc1ccc(Oc2cccc(C(F)(F)F)c2)nc1)c1ccco1 was read as ALDH1A1 inh 39.8µM*.
`CCOC(=O)C1=C(N)OC2=C(C(=O)CC(C)(C)C2)C1c1ccoc1` (configuration not stated) gave PNC assembly inh 12.6, 12-hLO inh -8.9%, LMNA splice mod 1.7%, ALDH1A1 inh 25.1µM* and HPGD inh -4.3%.
Cc1ccc(CNC(=O)CSc2c3c(nc4cc(Cl)ccc24)CCCC3)o1 was read as PNC assembly inh inconclusive, 12-hLO inh -9.2%, LMNA splice mod -24.6%, ALDH1A1 inh 20µM* and HPGD inh inconclusive.
COC(=O)c1ccccc1NC(=O)CSc1nnc2cc(C)c3cc(C)cc(C)c3n12 was read as LMNA splice mod -15.1%[46 µM].
For CC(=Nc1ccccc1)C1=C(O)CSC1=O the results were PNC assembly inh -12.3, 12-hLO inh 10.4%, LMNA splice mod -6.2%, ALDH1A1 inh 25.1µM* and HPGD inh -17.7%.
COc1ccc(C2C(Oc3ccccc3)C(=O)N2c2cc(C)ccc2C)cc1OC (configuration not stated) was read as PNC assembly inh -89.0*, 12-hLO inh -1.4%, LMNA splice mod 31.0%, ALDH1A1 inh 0.1% and HPGD inh -9.5%.
COc1ccc(C(=O)c2ccc(OC)c(OC)c2)cc1 was read as PNC assembly inh -10.5, 12-hLO inh -0.4%, LMNA splice mod 2.7%, ALDH1A1 inh inconclusive and HPGD inh -8.9%.
`COc1ccccc1COCC(O)CN(Cc1ccco1)Cc1ccccc1O` (configuration not stated) gave PNC assembly inh -116.4*, 12-hLO inh -13.3%, LMNA splice mod -29.4%, ALDH1A1 inh -9.9% and HPGD inh -11.6%.

Bioassay records from PubChem BioAssay.
